Measured values as given in PubChem BioAssay (NCI).
The panel holds about 79,000 compounds, 15% with a hit somewhere; the sample as a whole holds those more often. No stated cut-off is given here; in the data, active means growth inhibition above about 70%; inactive means the rest.

Tests used:
[1] = NCI Yeast Anticancer Drug Screen. Data for the rad50 strain (AID 155);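 further: 0% = growth of vehicle-only cultures of the same strain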; details: S. cerevisiae rad50 strain growth inhibition; at 50.0 µM; active compounds read high
Method in brief: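 Vehicle-treated cultures provide the reference for the growth inhibition reported for compound-exposed, repair-deficient yeast.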

[2] = NCI Yeast Anticancer Drug Screen. Data for the mec2-1 strain (AID 157); details: S. cerevisiae mec2-1 strain, at 50.0 µM, active compounds read high
Method in brief: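 Readout is yeast growth inhibition, normalised to vehicle-treated controls, in the mec2-1 strain exposed to compound.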

[3] = NCI Yeast Anticancer Drug Screen. Data for the sgs1 mgt1 strain (AID 161);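 further: 0% = growth of cultures given vehicle only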; details: S. cerevisiae sgs1 mgt1 strain, at 50.0 µM, active compounds read high
Method in brief: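 Growth of a repair-deficient yeast mutant was monitored after compound treatment and expressed as inhibition relative to vehicle-treated cultures.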

[4] = NCI Yeast Anticancer Drug Screen. Data for the cln2 rad14 strain (AID 165);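 further: 0% = growth equal to vehicle treated cultures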; details: S. cerevisiae cln2 rad14 strain, at 50.0 µM, active compounds read high
Method in brief: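 Relative to vehicle controls, growth inhibition of compound-treated cln2 rad14 yeast was recorded.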

[5] = NCI Yeast Anticancer Drug Screen. Data for the bub3 strain (AID 167); details: S. cerevisiae bub3 mutant strain, at 50.0 µM, active compounds read high
Method in brief: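 Mutant yeast screening strain plus compound; vehicle-treated cultures serve as the 0% inhibition reference.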

[6] = NCI Yeast Anticancer Drug Screen. Data for the mlh1 rad18 strain (AID 175); details: S. cerevisiae mlh1 rad18 strain growth inhibition; at 50.0 µM; active compounds read high
Method in brief: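 Test agents were incubated with a yeast strain of defined genotype (DNA damage repair defect). Inhibition of growth was derived by comparison with vehicle-exposed cultures.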

Measured: growth inhibition

O=C1/C(=C/c2ccc(O)c(O)c2)CC/C1=C\c1ccc(O)c(O)c1
inactive: [1] -18.9% | [2] -23.9% | [3] -21% | [4] 10.9% | [5] -16.1% | [6] -22.6%

Clc1ccc2c(c1)nnn2OC1CCCC1
inactive: [1] 10.4% | [2] -3.7% | [3] -11.1% | [4] -24.9% | [5] -10.8% | [6] -6.8%

[N-]=[N+]=Nc1nc2c(N)ncnc2n1C1OC(CO)C(O)C1O (stereo unspecified)
inactive: [1] 23.4% | [2] 16.4% | [3] 6.15% | [4] -22.8% | [5] -1.35% | [6] 20.9%

O=C(/C=C/C(=O)NCc1ccccc1)NCc1ccccc1
inactive: [1] -0.2% | [2] 0.4% | [3] 16.9% | [4] -11.1% | [5] 4.7% | [6] -5.95%

CCON=C(c1ccc(Cl)cc1)c1ccc(Cl)cc1
inactive: [1] 2.45% | [2] -21.6% | [3] 12.7% | [4] 16.8% | [5] 26.1% | [6] 1.4%

c1ccc(C2CCOCO2)cc1 (stereo unspecified)
inactive: [1] 14.4% | [2] 15.7% | [3] 15.8% | [4] 12.2% | [5] 5.7% | [6] 24.2%

NC(=O)c1ccncc1
inactive: [1] -5% | [2] -7.3% | [3] -13.1% | [4] 5.35% | [5] -1.05% | [6] -6%

CCOC(=O)/C(C#N)=C/c1ccccc1OC
inactive: [1] 35.6% | [2] 38.9% | [3] 31.9% | [4] 10.5% | [5] 47.5% | [6] 47.5%

CCCCCC1(C)OCC(c2ccccc2)O1 (stereo unspecified)
inactive: [1] -12.8% | [2] -9.45% | [3] -21% | [4] -47% | [5] -13.3% | [6] 21.1%

Cc1ncc2c[n+]([O-])ccn12
inactive: [1] 6.05% | [2] 10.9% | [3] -4% | [4] -1.25% | [5] 17.4% | [6] 7.8%

O=[N+]([O-])c1cnc(N(CCO)CCO)s1
inactive: [1] 30.4% | [2] -25.4% | [3] 0.1% | [4] 37.8% | [5] -11.5% | [6] 16.4%

Cc1ccc(C2C(Cl)C(=O)N2NC(=O)c2ccc(N)cc2)cc1 (stereo unspecified)
inactive: [1] -50.4% | [2] -21.5% | [3] -61.1% | [4] -46.8% | [5] -27.4% | [6] -42%

NC1=NC(c2ccccc2O)CC(=O)N1 (stereo unspecified)
inactive: [1] -6.4% | [2] -8.25% | [3] -12.9% | [4] -32.6% | [5] -3.9% | [6] -6.35%

CCOC(=O)c1ccc(NC(=O)c2cccc(Cl)c2)cc1
inactive: [1] 0.1% | [2] -6.85% | [3] -4.25% | [4] -5.45% | [5] 9.5% | [6] 1.25%

[Mn].[NH-]C(CSSCC(N)C(=O)O)C(=O)O (stereo unspecified)
inactive: [1] -2.45% | [2] -0.4% | [3] -1% | [4] 5.5% | [5] 22.6% | [6] 9%

CCC1C(C#N)(C#N)C1(C#N)C#N
inactive: [1] -4.7% | [2] 21.8% | [3] 7.45% | [4] 0.35% | [5] 1.45% | [6] 12.2%

Cc1cc(Cl)ccc1NC(=O)C1C(=O)N(c2ccc(Cl)cc2C)C(=O)/C1=N\NC(N)=O (stereo unspecified)
inactive: [1] 7.65% | [2] -24.4% | [3] 14.4% | [4] 6.1% | [5] -6.45% | [6] 5.7%

CN(C)CCCOCCn1c2c(c3ccccc31)CCCC2
inactive: [1] 19.2% | [2] -1.2% | [3] 12.9% | [4] -2.95% | [5] 15.8% | [6] -89.5%

O=C(OCc1ccc(Cl)cc1Cl)OCc1ccc(Cl)cc1Cl
inactive: [1] 7.55% | [2] -0.9% | [3] -3.7% | [4] -31.7% | [5] 19.2% | [6] 37.4%

CCCCC(CC)CNCC(CC)CCCC (stereo unspecified)
inactive: [1] 33.8% | [2] 45.5% | [3] 14.8% | [4] 40.6% | [5] 5.5% | [6] 26.1%

COC(=O)C1C(=O)CC2CCCCC21 (stereo unspecified)
inactive: [1] 2.75% | [2] -19.6% | [3] -13.9% | [4] 20.6% | [5] -22.3% | [6] 16.8%

CN(C)N=Nc1ccc(C(=O)N/N=C/c2ccc([N+](=O)[O-])cc2)cc1
inactive: [1] -0.95% | [2] 40.5% | [3] 4.75% | [4] -5.75% | [5] 23.9% | [6] 17.9%

COC1=C(C(=O)c2ccc(OC)c(OC)c2)COC1=O
inactive: [1] -8.4% | [2] -13.3% | [3] -4.5% | [4] -4.4% | [5] 31.4% | [6] 7.15%

Cc1cccc(C)c1N1C(=O)C2c3[nH]c4ccccc4c3C3CCC(C(C)(C)C)CC3C2C1=O (stereo unspecified)
inactive: [1] 37.7% | [2] 11.4% | [3] 28.2% | [4] 1.8% | [5] 3.4% | [6] 18.1%

C/C(=N\N=C\N(C)S(=O)(=O)c1ccc(C)cc1)c1ccccc1
inactive: [1] -10.7% | [2] -2.8% | [3] -6.3% | [4] -6.25% | [5] 1.55% | [6] -2.7%

NC(N)=NC(=S)Nc1ccc(Cl)cc1
inactive: [1] 21.6% | [2] 1.6% | [3] 7.55% | [4] -4% | [5] -15.7% | [6] 31.1%

CC/C(=N/NS(=O)(=O)c1ccc(C)cc1)c1ccc(O)cc1
inactive: [1] 22.7% | [2] 18.1% | [3] 7.9% | [4] 36.8% | [5] 25.5% | [6] 46.6%

C[N+]1(C)C2C=CCC1CSC2 (stereo unspecified)
inactive: [1] 4.55% | [2] 0.15% | [3] -3.8% | [4] 3.65% | [5] 2.75% | [6] 12.8%

O=c1[nH]cc(CO)c(=O)[nH]1
inactive: [1] 0.35% | [2] 4.8% | [3] -1.7% | [4] 6% | [5] 11.9% | [6] -4%

CCOC(=O)C(C(=O)OCC)C(C)(C)C
inactive: [1] -96.7% | [2] -18.3% | [3] -28.2% | [4] -36.4% | [5] -3.85% | [6] -9.2%

CC(=O)O[C@]12CCCC1C1(O)C(O)CCCC12 (stereo partly specified)
inactive: [1] -30.7% | [2] -50.1% | [3] -72.3% | [4] -9.55% | [5] -30.6% | [6] -34.6%

CCOC(=O)c1ccc(NC(=O)Nc2ccccc2C(=O)OC)cc1
inactive: [1] 9.95% | [2] 0.35% | [3] 2.7% | [4] 9.55% | [5] 25.4% | [6] 7.4%

C=C(CCCC(C)OC(C)OCC)[Si](C)(C)C (stereo unspecified)
inactive: [1] -26.2% | [2] -52% | [3] -20.6% | [4] -7.15% | [5] -23.6% | [6] -37.9%

Cn1cnc([N+](=O)[O-])c1Sc1nc2ccccc2[nH]1
inactive: [1] -16.4% | [2] -10.3% | [3] -12.2% | [4] 3.65% | [5] -30.6% | [6] -19.1%

Cc1ccc(S(=O)(=O)N2CCCC(O)c3ccccc32)cc1 (stereo unspecified)
inactive: [1] -18.2% | [2] -15.8% | [3] -29.4% | [4] 11.7% | [5] 6.65% | [6] 3.85%

CN(Cc1ccccc1)C(=O)/C=C/c1ccccc1
inactive: [1] 9.8% | [2] 22.1% | [3] 26.4% | [4] 2.85% | [5] 27.2% | [6] 14.8%

CCCCCCCCCCCCCCCCCCCl
inactive: [1] 4.9% | [2] 6.6% | [3] 0.05% | [4] -31.1% | [5] 5.7% | [6] 28.4%

CC(C)(C)[Si](C)(C)OCCc1ccccc1C1CC2(S(=O)(=O)c3ccccc3)ON1CC2S(=O)(=O)c1ccccc1 (stereo unspecified)
inactive: [1] 15.1% | [2] -1.7% | [3] -8.2% | [4] -12.6% | [5] 8.4% | [6] 21.4%

CC(=O)C(=Cc1c[nH]c2ccccc12)C(C)=O
inactive: [1] 31.7% | [2] 13.7% | [3] 38.4% | [4] 9.65% | [5] 35.4% | [6] 31.6%

COCc1ccc(C(=O)Nc2c(N)ncnc2N)cc1
inactive: [1] 5.4% | [2] 13.7% | [3] -0.15% | [4] 0.9% | [5] 23.7% | [6] -0.1%

CSc1nc(=O)[nH]c2c1[nH]c(=O)n2-c1ccccc1
inactive: [1] 1.2% | [2] 5.85% | [3] -6.35% | [4] -15.7% | [5] 8.3% | [6] -9.05%
